Assay outcomes: PubChem BioAssay, Broad Institute
p53 mut binder – binders of human mutant p53, primary screen, biochemical, small molecule microarray, anti-GST fluorescence; mutant tumor protein p53 (GST-tagged), Homo sapiens; small molecule microarray binding; hit rate 0.4% among 17,000; calls only; AID 624136, 2012;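 active means compounds whose four printed spots each glow above background more than chance allows, each with a p-value under 7%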
Myc binder – binders of human c-Myc, primary screen, biochemical, small molecule microarray, anti-His fluorescence; calls only; hit rate 1.5% among 17,000; Myc proto-oncogene protein (Homo sapiens), P01106; His-c-Myc binding;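 active means spot fluorescence over background with P-value below 7% in all four replicate spots, showing protein binding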
Target sequence (P01106 whole entry, looked up): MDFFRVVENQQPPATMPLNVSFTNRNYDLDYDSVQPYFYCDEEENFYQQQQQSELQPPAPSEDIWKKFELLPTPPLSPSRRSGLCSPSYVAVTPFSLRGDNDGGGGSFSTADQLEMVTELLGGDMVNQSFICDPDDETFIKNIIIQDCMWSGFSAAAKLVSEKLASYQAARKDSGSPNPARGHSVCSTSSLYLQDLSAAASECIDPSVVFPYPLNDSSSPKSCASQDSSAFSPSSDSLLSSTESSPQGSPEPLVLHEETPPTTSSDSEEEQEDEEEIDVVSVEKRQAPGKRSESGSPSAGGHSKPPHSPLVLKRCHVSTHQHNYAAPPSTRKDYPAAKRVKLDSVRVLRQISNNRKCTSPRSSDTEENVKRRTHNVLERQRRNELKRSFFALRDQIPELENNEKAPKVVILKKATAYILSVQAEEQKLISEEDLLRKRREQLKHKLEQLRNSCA
NFkB binder – binders of NF-kB p50 subunit, primary screen, biochemical, small molecule microarray, anti-His fluorescence | anti-His fluorescence binding | calls only | hit rate 1.3% among 17,000;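 active means spot fluorescence over background significantly raised, with a chance value under 7% in all four replicate spots of the compound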;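 further: probe protein is his-tagged human p50 processed subunit at 1 µg/ml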
STAT3 binder – STAT3 binders, primary screen, biochemical, small molecule microarray, single point, set 2. Signal transducer and activator of transcription 3 (Homo sapiens), P40763. His-STAT3 binding, anti-His fluorescence. calls only. hit rate 0.2% among 17,000. AID 624138, 2012;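 active means compounds whose four printed spots each show fluorescence over background unusually high for their array block, chance value under 7%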
Of the large screens only hits and unclear results are named; the others gave an inactive call. Shown are actives, neighbours in structure and some others; about 2.5% of the full set was active somewhere.

COC(=O)[C@H]1CC[C@H](OC(C)=O)[C@]2(C)CC[C@@H](C(C)C)[C@@H](OC(=O)/C=C/c3ccccc3)C12 (stereo partly specified)	Myc binder active, NFkB binder active
COc1ccccc1CN1C(=O)c2ccccc2[C@@H](C(=O)NCc2ccccc2)[C@@H]1c1ccc(CO)cc1	none
O=C(O)CCC(=O)Nc1ccccc1C(=O)O	Myc binder active
COc1cc2c(cc1OC)CN(C(=O)[C@H]1[C@@H]3C(=O)O[C@@H](c4ccccc4)[C@@H](c4ccccc4)N3[C@@H](c3ccc(OCCO)cc3)[C@]13C(=O)Nc1ccc(C#CC4=CCCCC4)cc13)CC2	NFkB binder active
CC1(C)O[C@H]2CC(=O)OC[C@@]23[C@H]1CC(=O)[C@@]1(C)C2=CC(=O)O[C@@H](c4ccoc4)[C@]2(C)CC[C@@H]13	Myc binder active, NFkB binder active
C[C@H](CO)N1C[C@H](C)[C@H](CN(C)C(=O)CCC(F)(F)F)OCCCC[C@H](C)Oc2ccc(NS(=O)(=O)c3ccccc3)cc2C1=O	Myc binder active, NFkB binder active
C=C1CCC2(C(=O)O)CCC3(C)C(=CCC4C5(C)C[C@@H](O)[C@H](O)C(C)(CO)C5CCC43C)C2C1C (stereo partly specified)	Myc binder active, NFkB binder active
O=C1O[C@@H](c2ccccc2)[C@@H](c2ccccc2)N2[C@@H](c3ccc(OCCO)cc3)[C@]3(C(=O)Nc4ccc(C#CC5=CCCCC5)cc43)[C@@H](C(=O)N3CCCCCCC3)[C@H]12	p53 mut binder active, STAT3 binder active
C[C@H]1CCCCO[C@@H](CN(C)C(=O)CCC(F)(F)F)[C@@H](C)CN([C@@H](C)CO)C(=O)c2cc(NS(=O)(=O)c3ccccc3)ccc2O1	none
COc1ccc(NC(=S)NCCn2cc(Br)cn2)cc1OC	none
C=CC[C@@]12N=C(c3ccc(OCCCO)cc3)O[C@@H]1c1ccccc1CN(Cc1ccccc1)C2=O	none
CC(C)NC(=O)N(C)C[C@@H]1OCCCC[C@H](C)Oc2ccc(NC(=O)Nc3cccc4ccccc34)cc2C(=O)N([C@@H](C)CO)C[C@H]1C	none
CCOC(=O)C1CCCCN1Cc1cc(OC)ccc1OC (stereo unspecified)	Myc binder active, NFkB binder active
C[C@H]1CN([C@@H](C)CO)C(=O)c2cc(NC(=O)Nc3ccc(F)cc3)ccc2O[C@@H]1CN(C)C(=O)NC1CCCCC1	none
C[C@@H]1CCCCO[C@H](CN(C)S(=O)(=O)c2ccccc2)[C@@H](C)CN([C@@H](C)CO)C(=O)c2cc(N(C)C)ccc2O1	NFkB binder active
C[C@@H]1CN([C@@H](C)CO)C(=O)c2cc(NS(C)(=O)=O)ccc2O[C@@H](C)CCCCO[C@@H]1CN(C)C(=O)CCC(F)(F)F	Myc binder active
C/C=C(\C)C(=O)OC(C)(C)C1Cc2cc3ccc(=O)oc3cc2O1 (stereo unspecified)	p53 mut binder active
C[C@@H]1CCCCO[C@@H](CN(C)Cc2ccccc2)[C@H](C)CN([C@H](C)CO)C(=O)c2cc(NC(=O)Nc3ccc4c(c3)OCO4)ccc2O1	NFkB binder active
CNC[C@@H]1Oc2c(NC(=O)Nc3c(C)noc3C)cccc2C(=O)N([C@@H](C)CO)C[C@@H]1C	none
C[C@H]1CN([C@@H](C)CO)C(=O)c2cccc(NC(=O)Nc3ccc(C(F)(F)F)cc3)c2O[C@@H]1CN(C)CC1CC1	STAT3 binder active
C[C@H]1CCCCO[C@H](CN(C)C(=O)c2ccncc2)[C@@H](C)CN([C@@H](C)CO)C(=O)c2cc(NS(=O)(=O)c3ccccc3)ccc2O1	none
c1ccc(Cn2c(SCCN3CCOCC3)nc3ccccc32)cc1	Myc binder active
Cn1c2ccccc2c2nnc(SCCN3CCCCC3)nc21	Myc binder active
CNC[C@H]1Oc2ccc(NS(=O)(=O)c3cn(C)cn3)cc2CC(=O)N([C@H](C)CO)C[C@@H]1C	none
COc1ccc(CN(C)C[C@H]2Oc3ccc(NC(=O)Nc4ccc5c(c4)OCO5)cc3C(=O)N([C@H](C)CO)C[C@@H]2C)cc1	none
C[C@H]1CN([C@@H](C)CO)C(=O)c2cccc(NS(=O)(=O)c3cn(C)cn3)c2O[C@H]1CN(C)C(=O)NC1CCCCC1	none
COCCOC(=O)N1C(=O)[C@@]2(c3cc(C#CC4=CCCCC4)ccc31)[C@H](C(=O)N1CCN(c3ncccn3)CC1)[C@H]1C(=O)O[C@H](c3ccccc3)[C@H](c3ccccc3)N1[C@@H]2c1ccccc1OCCO	NFkB binder active
C[C@H]1CCCCO[C@@H](CN(C)C(=O)CCCN(C)C)[C@@H](C)CN([C@@H](C)CO)C(=O)c2cc(NS(=O)(=O)c3ccccc3)ccc2O1	none
COc1ccc(C#Cc2ccc3c(c2)[C@]2(C(=O)N3)[C@H](C(=O)N3CCc4cc(OC)c(OC)cc4C3)[C@H]3C(=O)O[C@H](c4ccccc4)[C@H](c4ccccc4)N3[C@@H]2c2ccc(OCCO)cc2)cc1	NFkB binder active
